The values below come from PubChem BioAssay (NCI).

Compounds without any hit were thinned out: in the full panel of roughly 83,000, 20% have a hit.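 Assay: single dose, 48 h. Readout: percent growth (0 = no net growth; negative = cell death). Active: <10.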 A number with no mark means an inactive call. Active and inactive are the calls of the source.

This assay relates to UO-31 renal. The experiment in a line: NCI-60 one-dose screen, 48 h (100 = growth as untreated, 0 = no growth, -100 = all killed). The settings on record: 10 µM. The method, then:
Growth inhibition of the UO-31 human tumor cell line is measured as a screen for anti-cancer activity. Cells are grown in 96 well plates and exposed to the test compound for 48 hours. Compounds are tested at a single concentration, which is 10^-5 M for most compounds. The reported endpoint is percent growth (GI% or GIPRCNT), where numbers from 0 - 100% represent growth inhibition, and numbers from -100% - 0 represent cell death. For example, a value of 40 represents 60% growth inhibition. A value of 0 means no net growth occurred over the course of the experiment. A value of -40 indicates 40% of cells at the beginning of the experiment died by the end of the experiment. A value of -100 means all cells are dead at the end of the experiment.
NCI-60 Human Tumor Cell Lines Screen was performed using the standard one-dose NCI protocol, which is described in more detail at https://dtp.cancer.gov/discovery_development/nci-60/default.htm.
Compounds with GIPRCNT values below 10 were considered active. Activity score was based on GIPRCNT using the following formula: […]
Score is 0 for GIPRCNT values of 100 or above, 50 for GIPRCNT values of 0, and 100 for GIPRCNT values of -100.
With `COc1ccc(-c2nc(S(=O)(=O)c3ccc(C)cc3)c(S(=O)(=O)CC(=O)N(C)Cc3ccccc3)o2)cc1`, the growth is 34.8%.
`CS(=O)(=O)Nc1ccc(-c2ccc3c(c2)ncn3-c2ccc(NC(=O)Nc3ccc(Cl)c(C(F)(F)F)c3)cc2)cc1`: the growth was -65.1% (active).
Take `O=C(Nc1ccncc1)c1ccc(-n2c(=O)[nH]c3ccccc3c2=O)cc1`: the growth was 87.3%.
Under `CC(=O)Nc1ccc(-c2cn(-c3cccc(C(=O)Nc4cc(CN5CCOCC5)cc(C(F)(F)F)c4)c3)nn2)cn1` stands -93.5% (active); under `O=C(Cn1nc(-c2ccccc2)ccc1=O)NNC(=S)NC1CCCCC1`, 81.2%; under `Brc1ccc(N/N=C/c2c[nH]c3ccccc23)nc1`, 2.76% (active).
Under `O=C(CS(=O)(=O)c1oc(-c2ccc(Cl)cc2)nc1S(=O)(=O)c1ccccc1)N1CCCC1` stands -100% (active).
Under `O=c1c2ccccc2nc(COc2ccccc2)n1/N=C/c1ccc(F)cc1` stands 84.4%; under `Cc1cc(=O)oc2cc(OCCCCOc3ccc(/C=C/C(=O)Nc4cccc(Cl)c4)cc3)ccc12`, 84.9%; under `COc1ccc(-c2ccc(/C=N/NC(=O)c3[nH]c4ccc(Br)cc4c3-c3ccccc3)o2)cc1`, 43.9%.
Regarding `O=C(NCCCCCCCCCC[P+](c1ccccc1)(c1ccccc1)c1ccccc1)c1ccc(-n2nc(-c3ccccc3O)nc2-c2ccccc2O)cc1`, the growth was -84.3% (active).
Under `Cc1ccc(C(=O)NNC(=O)CSc2nc3ccccc3c(=O)[nH]2)cc1` stands 75.2%; under `O=C(c1ccc(-n2c(=O)[nH]c3ccccc3c2=O)cc1)N1CCOCC1`, 82.5%; under `CCCCCCCCCCCCCCCCCCCC(=O)NCCc1c[nH]c2ccc(O)cc12`, 71.9%.
As to `O=[N+]([O-])c1ccc(-c2nc(-c3ccccc3)c(-c3ccccc3)n2-c2ccc(S(=O)(=O)Nc3ncccn3)cc2)cc1`, the growth was 22.1%.
Take `CCN1CCN(c2ccc(NC(=O)Nc3ccc(-c4cc(C(=O)NC)c5ncccc5n4)cc3)cc2C(F)(F)F)CC1`: the growth is -100% (active).
For `COc1ccc(-c2nc(S(=O)(=O)c3ccccc3)c(S(C)(=O)=O)o2)cc1` the value was -100% (active); for `CN1CCc2c(sc3ncnc(N/N=C/c4cn(-c5ccccc5)nc4-c4ccc(Cl)cc4)c23)C1`, 15.4%.
For `COc1ccccc1C(=O)NNC(=O)CSc1nc2c(c(=O)[nH]1)CCCC2` the value was 61.9%; for `COc1ccc(CN2[C@H](C(=O)NCc3ccc(C(=O)NO)cc3)Cc3c([nH]c4ccccc34)[C@H]2C2CC2)cc1`, 66.4%; for `CCOP(=O)(OCC)O[C@H]1CC[C@]2(C)[C@H]3CC[C@@H]4[C@@H]([C@](C)(O)CCC=C(C)C)CC[C@@]4(C)[C@]3(C)CC[C@H]2C1(C)C`, 24.8%.
`CN1CCCN(Cc2ccc(C(=O)Nc3cccc(Nc4ccc5cc(O)ccc5n4)c3)cc2C(F)(F)F)CC1`: the growth was 91.7%.
For `O=C(N=Nc1c(O)[nH]c2ccc(Br)cc12)c1ccc2nc(-c3ccccc3)[nH]c2c1` the value was 27.3%; for `O=C1Nc2cc(-c3ccc(NC(=O)c4cccs4)cc3)ccc2/C1=C/c1ccc[nH]1`, 82.1%.
For `COc1ccc2cc([C@H](C)C(=O)NCc3ccccc3)ccc2c1`, the growth was 46.3%.
For `O=C(Cn1cc(CSc2nnc3oc4ccccc4n23)nn1)Nc1ccc(Br)cc1` the value was 74.2%.
Regarding `Cc1ccc(/C(N)=N/c2sc(-c3ccccc3)nc2-c2ccccc2)cc1`, the growth is 69.9%.
For `CCOC(=O)N/C(=C1/OCCN1C)[P+](c1ccccc1)(c1ccccc1)c1ccccc1` the value was 87.2%; for `C=CC(=O)Nc1nc(-c2cccc(NS(=O)(=O)c3cccc4c(N(C)C)cccc34)c2)cs1`, -100% (active); for `Clc1ccc2c(N/N=C/c3c[nH]c4ccc(Br)cc34)ccnc2c1`, -95.8% (active).
For the compound `O=c1cc(-c2ccccc2)oc2cc(OCCCNCc3ccccc3)cc(O)c12`, the growth was -9.86% (active).
In the case of `O=C(Nc1ccc(I)cc1)Nc1nc2ccc([N+](=O)[O-])cc2s1`, the growth was -100% (active).
For `COc1cc2c3c(n(CCCNC(C)C)c(=O)c2cc1OC)-c1nc2c(cc1C3=O)OCO2` the value was -97% (active); for `O=c1c2ccccc2nc(COc2ccccc2)n1/N=C/c1ccc(N2CCOCC2)cc1`, 69.3%.
For `Cc1ccc2nc(COc3ccc(C(=O)NNC(=S)NCCc4ccccc4)cc3)[nH]c2c1`, the growth is 84.3%.
Under `CC1(c2ccccc2)NC(=O)N(CC(=O)Nc2ccc(C(=O)/C=C/c3ccc(Br)cc3)cc2)C1=O` (stereo not given) stands 34.3%; under `Cc1cc(C)nc(NS(=O)(=O)c2ccc(N/C(N)=N/c3nccc(-c4cccs4)n3)cc2)n1`, 59.1%; under `COc1ccc(/C(C)=N/N=C2C(=O)N(C)c3ccc(Br)cc32)cc1S(N)(=O)=O`, 65.1%.
As to `COc1ccc(/C=C/C(=O)c2ccc(NC(=O)CN3C(=O)NC(C)(c4ccccc4)C3=O)cc2)cc1` (stereo not given), the growth is 56.8%.
Under `CC(C)Sc1nc(NC2CC2)c(C#N)c(-c2ccccc2)n1` stands 79.4%.
